From PubChem BioAssay (NCI)
Where “and” joins values, the source holds several entries; their conditions need not be identical. Equal values may be shown once. Compounds without any hit were thinned out: in the full panel of roughly 79,000, 15% have a hit. The source holds several records for some structures; these can differ, active in one and inactive in another. Calls of active or inactive are those of the source. Cut-off read from the data, not from the text of the source: active = growth inhibition above about 70%; inactive = the rest.

Assay: NCI Yeast Anticancer Drug Screen. Data for the cln2 rad14 strain (AID 165);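 note: 0% = growth equal to vehicle treated cultures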
Conditions: S. cerevisiae cln2 rad14 strain, stronger effect = higher value
Experimental: Growth inhibition of yeast strains with defined genetic alterations is measured as a screen for potential anti-cancer activity. Selected strains with alterations in DNA damage repair or cell cycle control were exposed to compounds and growth inhibition was measured relative to vehicle treated controls. The strain used in this assay is cln2 rad14

[1] = at 5.0 µM (retest, dose inferred, filed as 0.5)
[2] = at 50.0 µM (retest, dose inferred, filed as 5.0)

## O=C(C1C(c2ccccc2)N1C(c1ccccc1)c1ccccc1)C1C(c2ccccc2)N1C(c1ccccc1)c1ccccc1 (configuration not stated)
[1]
  growth inhibition: -17% (inactive)
[2]
  growth inhibition: 6% (inactive)
At 50.0 µM
  growth inhibition: 24% (inactive)

## CC1(C)OCC(COC(=O)C=[N+]=[N-])O1 (configuration not stated)
[1]
  growth inhibition: -3% (inactive)
[2]
  growth inhibition: -14% (inactive)
At 50.0 µM
  growth inhibition: -6.95% (inactive)

## CC(C)=CC1CC(C)C2(CCC3(C)CC4C(C(=O)CC4(C)O)/C(C=O)=C\CC32)O1 (configuration not stated)
[1]
  growth inhibition: 99% (active)
[2]
  growth inhibition: 99% (active)
At 50.0 µM
  growth inhibition: 93.6% (active)

## CCOC(=O)C1([Se]c2ccccc2)CCCC1=O (configuration not stated)
[1]
  growth inhibition: 14% (inactive)
[2]
  growth inhibition: 52% (inactive)
At 50.0 µM
  growth inhibition: 73.2% (active)

## CCC[CH2][Sn]1([CH2]CCC)[O]C(=O)c2cc(C)ccc2[O]1
[1]
  growth inhibition: 71% (active)
[2]
  growth inhibition: 97% (active)
At 50.0 µM
  growth inhibition: 89.3% (active)

## Oc1ccc2ccccc2c1O
[1]
  growth inhibition: -5% (inactive)
[2]
  growth inhibition: 30% (inactive)
At 50.0 µM
  growth inhibition: 34% (inactive)

## COC(COC(=O)N1CCN(C=O)CC1)C1=C(N2CC2)C(=O)C(C)=C(N2CC2)C1=O (configuration not stated)
[1]
  growth inhibition: -11% (inactive)
[2]
  growth inhibition: 27% (inactive)
At 50.0 µM
  growth inhibition: 34.5% (inactive)

## [Ni+2].[O-][Cl+3]([O-])([O-])O.c1ccc([PH+](CC[PH+](c2ccccc2)c2ccccc2)c2ccccc2)cc1.c1ccc([PH+](CC[PH+](c2ccccc2)c2ccccc2)c2ccccc2)cc1
[1]
  growth inhibition: 3% (inactive)
[2]
  growth inhibition: -3% (inactive)
At 50.0 µM
  growth inhibition: 9.05% (inactive)

## CC(O)([CH2][Hg][Cl])C(O)[CH2][Hg][Cl] (configuration not stated)
[1]
  growth inhibition: 98% (active)
[2]
  growth inhibition: 99% (active)
At 50.0 µM
  growth inhibition: 97.7% (active)

## O=[N+]([O-])c1ccc(N2CCC(CCCC3CCN(c4ccc([N+](=O)[O-])cc4[N+](=O)[O-])CC3)CC2)c([N+](=O)[O-])c1
[1]
  growth inhibition: 10% (inactive)
[2]
  growth inhibition: 50% (inactive)
At 50.0 µM
  growth inhibition: 46.2% (inactive)

## COc1cc(O)c2c(O)c3c(c4c2c1[C@]1(C4)C(C)=CCCC1(C)C)[C@H](O)[C@@]1(O)CC(=O)C(C(N)=O)=C(O)[C@@]1(O)C3=O
[1]
  growth inhibition: 1% (inactive)
[2]
  growth inhibition: 98% (active)
At 50.0 µM
  growth inhibition: 98.1% (active)

## c1ccc2c(c1)[As]=c1ccccc1=[As]2 (configuration not stated)
[1]
  growth inhibition: 36% (inactive)
[2]
  growth inhibition: 99% (active)
At 50.0 µM
  growth inhibition: 92.1% (active)

## BrCC[N+]12CC[N+](CCBr)(CC1)C2
[1]
  growth inhibition: 35% (inactive) and 23% (inactive)
[2]
  growth inhibition: 92% (active) and 65% (inactive)
At 50.0 µM
  growth inhibition: 84.9% (active) and 85.5% (active)

## CC(=O)[O][Hg][c]1ccccc1N
[1]
  growth inhibition: 46% (inactive)
[2]
  growth inhibition: 99% (active)
At 50.0 µM
  growth inhibition: 92% (active)
